Calls of active or inactive are those of the source. How the source made its calls: active means hit-call score of the fitted dose curve at least 0.9, where 1 is the maximum; inactive means score below 0.9.
How the values were obtained:
[1] = APR_HepG2_CellCycleArrest_1hr: Apredica 1-hour HepG2 Assay for Cell Cycle Arrest (AID 2282666); conditions: high-content imaging, actives raise or lower the signal
Summary of the method: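 Cell cycle arrest scored from nuclear DNA content (Hoechst 33342) using high-content imaging of fixed HepG2 cells after 1 h treatment across 0.39–200 uM, in duplicate. Gain or loss fitted relative to 0.5% DMSO.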

[2] = APR_HepG2_MicrotubuleCSK_1hr: Apredica 1-hour HepG2 Assay for Microtubule CSK Stabilty (AID 2282669); conditions: HepG2 microtubule cytoskeleton imaging, actives raise or lower the signal
Summary of the method: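 Alpha-tubulin immunofluorescence, imaged by automated high-content microscopy with Hoechst nuclear segmentation, measured cytoskeletal change after 1 h dosing of HepG2 at 0.39–200 uM in 0.5% DMSO. Activity fitted in both directions relative to DMSO.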

[3] = APR_HepG2_p53Act_1hr: Apredica 1-hour HepG2 Assay for p53 Activation (AID 2282671); conditions: high-content imaging, actives raise or lower the signal
Summary of the method: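 After 1 h exposure (0.39–200 uM, 0.5% DMSO final, duplicates), fixed HepG2 cells were labelled with anti-p53 antibody plus Hoechst nuclear stain. Fluorescence quantified by automated 20x imaging; changes fitted in both directions against DMSO.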

[4] = APR_HepG2_MitoticArrest_1hr: Apredica 1-hour HepG2 Assay for Mitotic Arrest (AID 2282672); conditions: high-content imaging, actives raise or lower the signal
Summary of the method: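 Ten-point concentration series (0.39 to 200 uM, duplicates, 0.5% v/v DMSO) applied to human HepG2 liver cells for 1 hr. High-content imaging of phospho-histone H3 and Hoechst-stained nuclei after fixation and permeabilization; DMSO-normalised bidirectional fit.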

[5] = APR_HepG2_P-H2AX_1hr: Apredica 1-hour HepG2 Assay for H2AX Phosphorylation (AID 2282673); conditions: high-content imaging, actives raise or lower the signal
Summary of the method: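 Phospho-H2A.x immunofluorescence (1:200, FITC secondary) plus Hoechst nuclear stain, quantified by high-content imaging in HepG2 after 1 hr compound exposure. Ten concentrations, 0.39 to 200 uM, in duplicate with 0.5% DMSO; fit both directions against DMSO.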

[6] = APR_HepG2_MitoMass_1hr: Apredica 1-hour HepG2 Assay for Mitochondrial Mass (AID 2282674); conditions: high-content imaging, actives raise or lower the signal
Summary of the method: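 Mitochondrial mass is taken from MitoTracker Red CMXRos (250 nM, 30 min, pre-fixation) fluorescence imaged at 20x in HepG2 cells. Exposure lasted 1 hr across ten concentrations, 0.39 to 200 uM, 0.5% DMSO; DMSO baseline, bidirectional fitting.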

[7] = APR_HepG2_CellCycleArrest_24hr: Apredica 24-hour HepG2 Assay for Cell Cycle Arrest (AID 2282905); conditions: imaging, actives raise or lower the signal;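 further: cell cycle arrest scored as ratio of 2N to 4N nuclear DNA content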
Summary of the method: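 Compounds (0.39 to 200 uM, final DMSO 0.5% v/v) are applied to HepG2 cells for 24 hours; cells are then fixed, permeabilized and nuclei labeled with Hoechst 33342. Automated imaging measures DNA content, and activity is fitted in both directions against DMSO.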

[8] = APR_HepG2_StressKinase_1hr: Apredica 1-hour HepG2 Assay for Stress Kinase (AID 2282906); conditions: HepG2 stress kinase (phospho-c-Jun) imaging, actives raise or lower the signal
Summary of the method: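 High-content imaging of phospho-c-Jun immunostaining (with Hoechst nuclear identification) after a 1 h exposure of HepG2 cells to 10 concentrations from 0.39 to 200 uM, final DMSO 0.5%. Fitted bidirectionally against DMSO.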

[9] = APR_HepG2_NuclearSize_24hr: Apredica 24-hour HepG2 Assay for Nuclear Size (AID 2282907); conditions: high-content imaging, actives raise or lower the signal
Summary of the method: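 Nuclear size is measured by fluorescence high-content imaging of Hoechst-labelled HepG2 nuclei after 24 hr of treatment (0.39–200 uM, 0.5% DMSO). Cells are fixed in 3.7% formaldehyde before staining, and DMSO serves as the baseline for bidirectional curve fitting.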

[10] = APR_HepG2_CellLoss_24hr: Apredica 24-hour HepG2 Assay for Cell Loss (AID 2282908); conditions: high-content imaging;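 on AC50: fit in both directions so a hit may be cell loss or gain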
Summary of the method: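 Nuclear count serves as the viability measure: treated cells are fixed, permeabilized and labelled with Hoechst 33342, and six images per well are analysed to identify valid nuclei. Doses span 0.39–200 uM, and activity in either direction is scored against DMSO.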

[11] = APR_HepG2_MicrotubuleCSK_24hr: Apredica 24-hour HepG2 Assay for Microtubule CSK Stabilty (AID 2282909); conditions: HepG2 microtubule cytoskeleton imaging, actives raise or lower the signal
Summary of the method: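 Compounds were applied to HepG2 cells for 24 hours across 0.39–200 uM in duplicate, with final DMSO at 0.5% v/v. Fixed, permeabilized cells were labeled for alpha-tubulin and nuclei, and tubulin fluorescence was quantified by imaging, fitted bidirectionally against DMSO.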

[12] = APR_HepG2_MitoticArrest_24hr: Apredica 24-hour HepG2 Assay for Mitotic Arrest (AID 2282910); conditions: high-content imaging, actives raise or lower the signal
Summary of the method: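 Treatment lasted 24 hr in the human HepG2 line at 0.39–200 uM, solvent held at 0.5% DMSO. Fixed cells were stained with Hoechst 33342 and anti-phospho-histone H3, imaged at 20x, and analysed by gain- or loss-of-signal fitting against DMSO.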

[13] = APR_HepG2_MitoMembPot_24hr: Apredica 24-hour HepG2 Assay for Mitochondrial Membrane Potential (AID 2282911); conditions: imaging, actives raise or lower the signal
Summary of the method: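 HepG2 human liver cells were exposed 24 hr to compounds at 0.39–200 uM (final DMSO 0.5% v/v) in duplicate. MitoTracker Red CMXRos (250 nM, 30 min) was loaded before formaldehyde fixation; fluorescence was imaged by ArrayScan HCS and fitted bidirectionally versus DMSO.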

[14] = APR_HepG2_MitoMass_24hr: Apredica 24-hour HepG2 Assay for Mitochondrial Mass (AID 2282912); conditions: high-content imaging, actives raise or lower the signal
Summary of the method: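 After 24 hr of treatment at 0.39 to 200 uM, HepG2 cells take up 250 nM MitoTracker Red CMXRos for 30 min and are then fixed with 3.7% formaldehyde. Per-well images are quantified, and any change in either direction is scored against solvent.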

[15] = APR_HepG2_p53Act_24hr: Apredica 24-hour HepG2 Assay for p53 Activation (AID 2282913); conditions: high-content imaging, actives raise or lower the signal;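 further: p53 protein immunofluorescence averaged per cell in HepG2 with Hoechst nuclei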
Summary of the method: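 HepG2 cells exposed 24 hr to compounds at 0.39–200 uM (10 concentrations, duplicate), final DMSO 0.5% v/v. After formaldehyde fixation and Triton permeabilization, p53 was immunolabeled (sheep anti-p53, Cy5 secondary) with Hoechst 33342 nuclear counterstain, then imaged by high-content fluorescence microscopy.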

[16] = APR_HepG2_CellCycleArrest_72hr: Apredica 72-hour HepG2 Assay for Cell Cycle Arrest (AID 2282914); conditions: high-content imaging, actives raise or lower the signal
Summary of the method: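 HepG2 cells were exposed to compounds at 0.39–200 uM (0.5% v/v DMSO final, duplicates) for 72 hr, fixed in 3.7% formaldehyde, permeabilized and stained with Hoechst 33342. Nuclear DNA content was quantified by high-content imaging; gain or loss of signal was fitted bidirectionally against DMSO.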

[17] = APR_HepG2_NuclearSize_1hr: Apredica 1-hour HepG2 Assay for Nuclear Size (AID 2282670); conditions: high-content imaging, actives raise or lower the signal
Summary of the method: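 Nuclear size measured by high-content imaging of Hoechst 33342 nuclear stain after formaldehyde fixation; human HepG2 line exposed 1 hr to compounds at 0.39–200 uM in 0.5% DMSO, with bidirectional curve fitting relative to DMSO.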

[18] = APR_HepG2_CellLoss_72hr: Apredica 72-hour HepG2 Assay for Cell Loss (AID 2282915); conditions: high-content imaging
Summary of the method: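 HepG2 cells were exposed for 72 hr to compounds at 0.39–200 uM (ten concentrations, duplicate) in 0.5% v/v final DMSO. Nuclei were stained with Hoechst 33342 after 3.7% formaldehyde fixation, imaged at 20x, and counted; fits bidirectional versus DMSO.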

[19] = APR_HepG2_CellLoss_1hr: Apredica 1-hour HepG2 Assay for Cell Loss (AID 2282668); conditions: high-content imaging;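 further: curves fitted both ways against DMSO so gain or loss of cells counts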
Summary of the method: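 Cell number comes from high-content imaging of Hoechst-labelled nuclei in fixed HepG2 cells. Cells were exposed for 1 h to ten concentrations from 0.39 to 200 uM in 0.5% DMSO. Gain or loss was fitted against DMSO controls.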

[20] = APR_HepG2_MitoMembPot_1hr: Apredica 1-hour HepG2 Assay for Mitochondrial Membrane Potential (AID 2282675); conditions: imaging, actives raise or lower the signal
Summary of the method: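 Mitochondrial membrane potential read as MitoTracker Red CMXRos intensity by automated imaging of fixed HepG2 cells. Dye at 250 nM for 30 min pre-fixation; compounds 0.39 to 200 uM for 1 hour, duplicate wells, 0.5% DMSO.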

Measured: AC50

CNC(=O)ON=C(SC)C(=O)N(C)C
not listed: [17] | [18] | [19] | [20]
inactive: all other assays above

COP(=O)(OC)C(O)C(Cl)(Cl)Cl (stereo unspecified)
active: [7] 164 µM | [10] 76.8 µM | [11] 97.7 µM | [12] 103 µM | [16] 184 µM | [18] 100 µM
not listed: [13] | [19] | [20]
inactive: all other assays above

CNc1cnn(-c2cccc(C(F)(F)F)c2)c(=O)c1Cl
not listed: [1] | [18] | [20]
inactive: all other assays above

CC(C)[C@H](C(=O)O[C@H](C#N)c1cccc(Oc2ccccc2)c1)c1ccc(Cl)cc1
not listed: [1] | [20]
inactive: all other assays above

CC(COc1ccc(Oc2ccccc2)cc1)Oc1ccccn1 (stereo unspecified)
active: [20] 66.9 µM | [7] 77 µM | [13] 65.7 µM | [16] 87 µM
not listed: [8] | [18] | [19]
inactive: all other assays above

COP(=O)(OC)SCn1c(=O)oc2cc(Cl)cnc21
active: [10] 32.9 µM | [11] 30.2 µM | [16] 47.4 µM | [18] 37.8 µM
not listed: [8] | [13] | [17]
inactive: all other assays above

CC(Oc1cccc(Cl)c1)C(=O)O (stereo unspecified)
not listed: [8] | [17] | [18] | [19]
inactive: all other assays above

Cc1cc(C2CC2)nc(Nc2ccccc2)n1
active: [10] 60.5 µM | [11] 98.6 µM
not listed: [1] | [8] | [18] | [19] | [20]
inactive: all other assays above

CCOP(=S)(OCC)Oc1cc(C)nc(C(C)C)n1
not listed: [1] | [8] | [13] | [17] | [18]
inactive: all other assays above

CON=C(C(=O)OC)c1ccccc1CON=C(C)c1cccc(C(F)(F)F)c1
not listed: [1] | [13] | [17] | [18]
inactive: all other assays above

CC(C1CC1)C(O)(Cn1cncn1)c1ccc(Cl)cc1 (stereo unspecified)
not listed: [1] | [8] | [17] | [20]
inactive: all other assays above

CC1=NNC(=O)N(/N=C/c2cccnc2)C1
not listed: [1] | [13] | [17] | [18] | [19]
inactive: all other assays above

CSC1=N[C@@](C)(c2ccccc2)C(=O)N1Nc1ccccc1
active: [11] 43.3 µM
not listed: [1] | [17] | [18]
inactive: all other assays above

CCOP(=S)(OCC)OC(Cl)C(Cl)(Cl)Cl (stereo unspecified)
active: [10] 97.5 µM | [13] 151 µM | [16] 165 µM | [18] 144 µM
not listed: [1] | [8] | [20]
inactive: all other assays above

O=C(O)c1cc(Oc2ccc(C(F)(F)F)cc2Cl)ccc1[N+](=O)[O-]
not listed: [1] | [3] | [15] | [17] | [18] | [20]
inactive: all other assays above

CCc1cccc(CC)c1N(COC)C(=O)CCl
inactive: [19] | [2] | [4] | [5] | [6] | [9] | [14] | [16]
active: [7] 60.9 µM | [10] 92.5 µM | [11] 55.7 µM | [12] 62.4 µM | [18] 17.2 µM

CCCCN(CC)c1c([N+](=O)[O-])cc(C(F)(F)F)cc1[N+](=O)[O-]
active: [7] 99.3 µM | [13] 71.9 µM | [16] 108 µM
not listed: [1] | [8] | [17] | [18] | [20]
inactive: all other assays above

CCOP(=O)(NC(C)C)Oc1ccc(SC)c(C)c1 (stereo unspecified)
active: [18] 89.2 µM
not listed: [1] | [8] | [17] | [19] | [20]
inactive: all other assays above

C#CCC1=C(C)C(OC(=O)C2C(C=C(C)C)C2(C)C)CC1=O (stereo unspecified)
active: [7] 151 µM | [10] 89.4 µM | [16] 104 µM
not listed: [1] | [8] | [13] | [18] | [19] | [20]
inactive: all other assays above

CCOP(=O)(OCC)Oc1cc(C)nc(C(C)C)n1
not listed: [1] | [8] | [13] | [18] | [20]
inactive: all other assays above

C[Si](Cn1cncn1)(c1ccc(F)cc1)c1ccc(F)cc1
not listed: [1] | [13] | [18] | [19]
inactive: all other assays above

— PubChem BioAssay (EPA / NIEHS)
